Inconclusive results are not listed. Where a call stands in place of a potency, no number is given. Unmarked numbers belong to inactive results. The source made the active and inactive calls. Calls follow the shape of the dose curve; as a rule, active = well fitted curve in the direction sought with a large enough effect; inconclusive = small, poorly fitted or top-dose-only effect, or another doubt; inactive = no such curve, though single readings can be large; an effect the other way counts as inactive or inconclusive.
Columns and labels:
[1] = target: Cellular tumor antigen p53 (Homo sapiens) (UniProt P04637); assay: Primary qHTS for small molecule compounds that upregulate eGFP-tagged delta133p53alpha (in N-terminal) cells. (AID 2060322); details: NCI-H358 eGFP-delta133p53alpha fluorescence, 24 h; activation: active compounds read high; also: nearly all actives have a fitted effect of over 75% in size; also: potency is read from the fitted curve at half-maximal effect; as to activation: series mostly up to about 56 µM
Sequence of Cellular tumor antigen p53 (Homo sapiens) (P04637 whole entry, looked up): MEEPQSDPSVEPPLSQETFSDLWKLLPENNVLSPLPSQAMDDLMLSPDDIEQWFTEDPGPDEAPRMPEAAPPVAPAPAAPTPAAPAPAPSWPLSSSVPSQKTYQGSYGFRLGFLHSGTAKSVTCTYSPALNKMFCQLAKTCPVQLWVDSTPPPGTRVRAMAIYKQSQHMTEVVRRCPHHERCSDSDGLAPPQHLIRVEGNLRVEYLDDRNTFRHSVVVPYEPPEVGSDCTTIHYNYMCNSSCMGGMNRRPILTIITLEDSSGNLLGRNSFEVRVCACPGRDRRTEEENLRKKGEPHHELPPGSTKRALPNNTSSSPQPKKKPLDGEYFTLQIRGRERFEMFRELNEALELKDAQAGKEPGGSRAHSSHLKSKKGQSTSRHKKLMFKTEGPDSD
Summary of the method: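 NCI-H358 cells pre-induced 24 h with 10 ng/ml doxycycline to express N-terminal eGFP-delta133p53alpha, then dosed 24 h at 37C without doxycycline; fixed, Hoechst-stained, GFP intensity by laser scanning cytometry, normalized to DMSO (0%) and 57.5 uM 5-azacytidine (100%).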

[2] = target: Aldehyde dehydrogenase, mitochondrial (Homo sapiens) (UniProt P05091); assay: qHTS for Inhibitors of the Aldehyde Dehydrogenase Family (ALDH2) Primary screen (AID 2061308); also: nearly all actives have a fitted effect of over 55% in size
[3] = target: Retinaldehyde dehydrogenase 3 (Homo sapiens) (UniProt P47895); assay: qHTS for Inhibitors of the Aldehyde Dehydrogenase Family (ALDH1A3) Primary screen (AID 2061315)

Compound | activation [1] | Potency [2] | Potency [3] | Potency [1] | activity change, negative = inhibition [2] | activity change, negative = inhibition [3]
C=C(C)C1Cc2cc(C(=O)OC3OC(CO)C(O)C(O)C3O)ccc2O1 (configuration not stated) | 9.92% | inactive | inactive | – | – | –
C=C1C(=O)O[C@@H]2[C@H]3C(C)=CC(=O)C3=C(C)[C@@H](OC(=O)/C(C)=C\C)[C@H](O)[C@@H]12 | – | inactive | inactive | 16.6 µM (active) | – | –
CC(C)CC(c1c(O)c(C=O)c(O)c(C=O)c1O)C1CCC(C)(O)C2CC(C(C)(C)O)CCC12C (configuration not stated) | 22.3% | inactive | inactive | – | – | –
N#Cc1cc(CN2CCC(Nc3ncnc4sc(Cl)cc34)CC2)ccc1F | 5% | inactive | inactive | – | – | –
COC(=O)[C@]1(C)CCC[C@@]2(C)[C@@H]3CC[C@@H]4C[C@@]3(CC[C@@H]21)C[C@H]4C(=O)O | -17.6% | inactive | inactive | – | – | –
C[C@H](N)C(=O)N[C@@H](Cc1ccc(O)cc1)C(=O)N1CCC[C@H]1C(=O)NCC(=O)N[C@@H](CCCCN)C(=O)N[C@@H](Cc1ccccc1)C(N)=O | -5.67% | – | – | – | 4.44% [at 11.2 µM] | -9.63% [at 11.2 µM]
CC(C)=CCC/C(C)=C/CO[C@@H]1O[C@H](CO)[C@@H](O)[C@H](O)[C@H]1O | -4.46% | inactive | inactive | – | – | –
CC1(C)CCCC2(C)C=C(C(=O)O)C(O)CC12 (configuration not stated) | -19.1% | inactive | inactive | – | – | –
CC1(C)[C@@H]2CC=C(CO[C@@H]3O[C@H](CO[C@@H]4OC[C@H](O)[C@H](O)[C@H]4O)[C@@H](O)[C@H](O)[C@H]3O)[C@H]1C2 | -4.46% | inactive | inactive | – | – | –
